From PubChem BioAssay (NCI)
This is part of a sample that, as a whole, favours compounds with a hit. Of some 83,000 tested, about 20% had one in any assay.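 A percent growth of 40 corresponds to 60% growth inhibition; 0 means no net growth; -100 means all cells died. Active threshold: below 10.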 The source made the active and inactive calls.

Assays:
Test in all cases: NCI-60 one-dose screen, 48 h (100 = growth as untreated, 0 = no growth, -100 = all killed)
MOLT-4 leukemia = conditions: 10 µM
SR leukemia = conditions: 10 µM
RPMI-8226 leukemia = conditions: 10 µM
OVCAR-5 ovarian = conditions: 10 µM
OVCAR-4 ovarian = conditions: 10 µM
SK-OV-3 ovarian = conditions: 10 µM
OVCAR-3 ovarian = conditions: 10 µM
HS 578T breast = conditions: 10 µM
NCI/ADR-RES ovarian = conditions: 10 µM
T-47D breast = conditions: 10 µM
BT-549 breast = conditions: 10 µM
MDA-MB-435 melanoma = conditions: 10 µM
SW-620 colon = conditions: 10 µM
MCF7 breast = conditions: 10 µM unless noted
HCT-116 colon = conditions: 10 µM
HCC-2998 colon = conditions: 10 µM
KM12 colon = conditions: 10 µM
OVCAR-8 ovarian = conditions: 10 µM

Measured: growth

Cc1ccc(NC(=O)CBr)cc1
inactive: MOLT-4 leukemia 98.4% | SR leukemia 89.5% | RPMI-8226 leukemia 102% | OVCAR-5 ovarian 109% | OVCAR-4 ovarian 102% | SK-OV-3 ovarian 86.1% | OVCAR-3 ovarian 112% | HS 578T breast 107% | NCI/ADR-RES ovarian 106% | T-47D breast 98.5% | BT-549 breast 139% | MDA-MB-435 melanoma 102% | SW-620 colon 92.8% | MCF7 breast 93.5% | HCT-116 colon 106% | HCC-2998 colon 113% | KM12 colon 109%

CCOP(=O)(OCC)/C(C#N)=C/c1ccc(Br)cc1
inactive: MOLT-4 leukemia 92% | RPMI-8226 leukemia 54.9% | OVCAR-8 ovarian 100% | SK-OV-3 ovarian 97.4% | OVCAR-3 ovarian 112% | HS 578T breast 100% | NCI/ADR-RES ovarian 107% | T-47D breast 90.8% | MDA-MB-435 melanoma 104% | SW-620 colon 105% | MCF7 breast 92% | HCT-116 colon 101% | HCC-2998 colon 102% | KM12 colon 109%

CC[C@@H](C)[C@@H]1NC(=O)C(NC(=O)C(CC(C)C)N(C)C(=O)C2CCCN2C(=O)C(C)O)C(C)OC(=O)C(Cc2ccc(OC)cc2)N(C)C(=O)C2CCCN2C(=O)C(CC(C)C)NC(=O)C(C)C(=O)C(C(C)C)OC(=O)C[C@H]1O (stereo not given in full)
active: MOLT-4 leukemia -15.8% | SR leukemia 1.46% | RPMI-8226 leukemia -27.5% | OVCAR-5 ovarian -71.8% | SK-OV-3 ovarian -38.5% | OVCAR-3 ovarian -39.6% | NCI/ADR-RES ovarian -43.2% | T-47D breast -32.5% | BT-549 breast -74.2% | MDA-MB-435 melanoma -91.8% | SW-620 colon -45.5% | MCF7 breast -27.7% | HCT-116 colon -28.8% | KM12 colon -49.8%

COc1ccccc1/C=C/[N+](=O)[O-]
active: SR leukemia -11.9%
inactive: MOLT-4 leukemia 53.3% | OVCAR-8 ovarian 63.3% | SK-OV-3 ovarian 113% | OVCAR-3 ovarian 49.9% | HS 578T breast 79% | NCI/ADR-RES ovarian 91.4% | T-47D breast 50.7% | BT-549 breast 82.4% | MDA-MB-435 melanoma 39.3% | SW-620 colon 58.8% | MCF7 breast 28.8% | HCT-116 colon 36.2% | HCC-2998 colon 88.7% | KM12 colon 65.9%

COC12C(COC(N)=O)C3=C(C(=O)C(C)=C(N)C3=O)N1CC1C2N1C (stereo not given)
active: MOLT-4 leukemia 7.02% | SR leukemia 4.38% | HCC-2998 colon -4.28%
inactive: RPMI-8226 leukemia 51.7% | SK-OV-3 ovarian 54.7% | OVCAR-3 ovarian 79.2% | HS 578T breast 67.1% | NCI/ADR-RES ovarian 66.9% | T-47D breast 52.8% | BT-549 breast 60% | MDA-MB-435 melanoma 68.6% | SW-620 colon 36.8% | MCF7 breast 27.5% | HCT-116 colon 44.3% | KM12 colon 64.2%
